Only some compounds are listed: those with a hit (about 3.3% of all), similar ones and a draw of the others.
AmpC detergent: inhibitors of E. coli AmpC beta-lactamase with detergent; P00811; AmpC hydrolysis of nitrocefin, absorbance 480 nm, 0.01% Triton; Potency, µM (series often up to 114 µM), inactives show at the top dose activity change, negative = inhibition, most hits filed as inhibitors; 370,000 compounds, 0.041% hits; AID 485294;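 further: 0% = no-compound wells and -100% = no-enzyme wells; nearly all actives have a fitted effect of over 25% in size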
Target sequence (P00811 whole entry, looked up): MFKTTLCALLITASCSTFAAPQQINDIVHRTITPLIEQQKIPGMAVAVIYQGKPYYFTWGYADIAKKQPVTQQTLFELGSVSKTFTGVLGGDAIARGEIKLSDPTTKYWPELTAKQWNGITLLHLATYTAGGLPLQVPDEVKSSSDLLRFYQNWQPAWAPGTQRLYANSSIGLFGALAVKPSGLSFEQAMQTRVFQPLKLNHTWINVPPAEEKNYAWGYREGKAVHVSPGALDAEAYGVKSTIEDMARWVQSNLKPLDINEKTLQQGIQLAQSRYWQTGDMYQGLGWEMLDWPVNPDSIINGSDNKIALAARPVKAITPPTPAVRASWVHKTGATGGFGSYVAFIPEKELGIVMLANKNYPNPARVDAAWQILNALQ
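20 mM phosphate pH 7.0 + 0.01% (detergent screen) or 0.0001% Triton X-100; 5.3 nM AmpC reagent; cpd preinc 15 min RT; nitrocefin (800 uM stock) to start; A480 q20 s × 4 min; Activity was normalised to no-enzyme and no-compound control wells.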
AmpC inh no detg: inhibitors of E. coli AmpC beta-lactamase without detergent | Potency, µM (titrated, usually from 57.1 µM), for inactives: top-dose activity change, negative = inhibition, actives largely listed as inhibitors | P00811 | AmpC nitrocefin hydrolysis, absorbance 480 nm, 0.0001% Triton | 330,000 compounds, 0.52% hits | AID 485341;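 further: plate controls were no compound for no effect and no enzyme for full effect; nearly all actives have a fitted effect of over 20% in size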
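20 mM phosphate pH 7.0 + 0.01% (detergent screen) or 0.0001% Triton X-100; 5.3 nM AmpC reagent; cpd preinc 15 min RT; nitrocefin (800 uM stock) to start; A480 q20 s × 4 min; Activity was normalised to no-enzyme and no-compound control wells.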
Sm TGR block: blocks Schistosoma mansoni thioredoxin glutathione reductase; Q962Y6; purified TGR, DTNB reduction, TNB absorbance 405 nm; Potency, µM (titrated, usually from 114 µM), inactives show at the top dose activity change, negative = inhibition, hits mostly inhibitors; 360,000 compounds, 3% hits; AID 485364; further: nearly all actives have a fitted effect of over 60% in size
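TGR 20 nM + NADPH 100 uM (dispensed conc.), cpd preinc 15 min RT; start with NADPH (500 uM addition) then DTNB (15 mM addition). Kinetic TNB absorbance, 405 nm filter. Four-parameter Hill fit across titration.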
Starred values were filed as active, the others as inactive; ? = inconclusive; nt = not tested or not shown. The call rests on the fitted dose curve; in most records, active means well fitted curve in the direction sought with a large enough effect; inconclusive means small, poorly fitted or top-dose-only effect, or another doubt; inactive means no such curve, though single readings can be large; an effect the other way counts as inactive or inconclusive. Unless noted, on the % scale 0 is the no-effect control and ±100 the full control effect; potency means the concentration at half of the fitted maximal effect.

SMILES	AmpC detergent	AmpC inh no detg	Sm TGR block
CS(=O)(=O)c1ncc(Cl)c(C(=O)Nc2ccc(N3CCOCC3)cc2)n1	-14%	-10%	16µM*
Cc1ccc(C(=O)N(C)CC(=O)Nc2ccc(N3CCOCC3)cc2)s1	-6%	-13%	-10%
COc1ccc(N2CCN(C(CNC(=O)C(=O)NCCc3ccccc3)c3cccnc3)CC2)cc1 (configuration not stated)	7%	nt	-13%
CCOC(=O)c1cc2c(=O)n3ccccc3nc2n(Cc2ccco2)c1=NC(=O)c1ccc(C)c(C)c1	6%	nt	-30%
Cc1onc(-c2ccccc2)c1C(=O)N(Cc1ccccc1)C(C)C	?	12%	7%
O=C1CC(c2ccccc2)=Nc2ccccc2N1	-1%	-13%	-8%
COc1ccc(CNC(=O)CS(=O)Cc2nc(-c3ccccc3C)oc2C)cc1 (configuration not stated)	?	41%	?
Cc1ccc(-c2ccc(CCC(=O)O)n2CC(=O)O)cc1	4%	-4%	18µM*
N#Cc1cccc(NC(=O)C2CCN(c3ncccn3)CC2)c1	8%	nt	4%
NC(=S)N/N=C1\CC(n2nnn(-c3cccc(Cl)c3)c2=S)C2COC1O2 (configuration not stated)	6%	-38%	-26%
CC(=O)c1ccc(NC(=O)CCn2nc(C)c(S(=O)(=O)N3CCC(C)CC3)c2C)cc1	-1%	nt	3%
COc1ccc(-c2n[nH]c(C)c2-c2ccc(Cl)cc2)c(O)c1	-4%	-24%	-20%
COc1cc(/C=N/Nc2ccccc2[N+](=O)[O-])cc(OC)c1O	0%	-4%	-4%
Cc1cc(C(=O)NCc2cccs2)c(C)o1	-1%	-18%	22µM*
Cc1cccc(Cn2c(-c3cccc(Br)c3)nc3ccccc32)c1	1%	nt	1%
O=C(O)CN1C(=O)/C(=C\c2cccc(OCc3ccccc3)c2)SC1=S	?	-26%	0.5µM*
COC(=O)[C@H](Cc1ccccc1)NC(=O)Cn1ccc(NC(=O)OCc2ccccc2)nc1=O	-7%	49%	-1%
Cc1cc(C(N)=O)c2ccccc2n1	-9%	-21%	-16%
CCOc1ccc(S(=O)(=O)N2CCC(C(=O)NC3CC3)CC2)cc1Cl	-2%	15%	4%
COc1cc(C2CC(=O)N3CN(Cc4ccco4)CSC3=C2C#N)ccc1OCc1ccccc1 (configuration not stated)	?	-5%	0%
Cc1ccc(-c2csc(NC(=O)CSC3=NCCS3)n2)cc1	1%	-34%	0%
O=C(Nc1cccc(Cl)c1)c1ccc(-n2cncn2)c([N+](=O)[O-])c1	-12%	-17%	-1%
O=C(/C=C/c1ccco1)NC(=S)Nc1cccc([N+](=O)[O-])c1	-2%	-27%	45µM*
CCN1CCN(C(c2ccccc2)c2c(O)cc(C)n(CCOC)c2=O)CC1 (configuration not stated)	0%	nt	4µM*
O=C(Nc1ccc(S(=O)(=O)NC2=NCCCCC2)cc1)c1cc(S(=O)(=O)N2CCOCC2)ccc1F	6%	9%	-18%
SMILES	AmpC detergent	AmpC inh no detg	Sm TGR block
Cc1ccc(NCCC(=O)c2ccc(Cl)cc2)cc1	1%	-22%	6.3µM*
CCOC(=O)Cc1csc(SCC(=O)N2CCN(c3ccccc3)CC2)n1	nt	-3%	nt
COc1ccccc1C(=O)Nc1ccc2c(c1)nc1n2CCN(C2CCCCC2)C1	-12%	66%	25µM*
CCC(C)(C)NC(=O)C(c1cccc(OC)c1OC)N(CCOC)C(=O)CCC(=O)Nc1cc(C)on1 (configuration not stated)	-1%	56%	-4%
CC(=O)c1sc(NC(=O)C2CC(=O)N(Cc3ccco3)C2)nc1-c1ccccc1 (configuration not stated)	-14%	43%	-17%
O=C(CC1(O)C(=O)Nc2ccccc21)c1ccc(-n2cccc2)cc1 (configuration not stated)	-2%	-14%	50µM*
O=C(Cc1ccc(F)cc1)NCCc1csc2nc(-c3ccc(Cl)cc3)nn12	18%	nt	-1%
COc1ccc(N2C(=O)CC(N3CCN(c4ccc(S(=O)(=O)N5CCCC5)cc4)CC3)C2=O)cc1 (configuration not stated)	?	-12%	?
O=S(=O)(CCc1ccncc1)C1Cc2cccc3cccc1c23 (configuration not stated)	1%	-16%	35µM*
O=C(O)c1cccc(N2C(=O)/C(=C/c3ccc(SCc4ccc(Cl)cc4)o3)SC2=S)c1	1%	-27%	13µM*
CC1Cc2ccccc2N1C(=S)Nc1cccc(S(=O)(=O)N(C)C)c1 (configuration not stated)	-12%	-53%	50µM*
CN(C)c1ccc(/C=C2\C(=O)NC(=O)N(Cc3ccc(F)cc3)C2=O)cc1	2%	-23%	0.79µM*

Screens: PubChem, National Center for Advancing Translational Sciences (NCATS)
